62 sequences from the supplement of paper PMC11417369 can be followed below.

The full ranking holds about 25,000 sequences; the median of “ln(normalized median fluorescence intensity)” is about 9.7, and the highest 2% start at about 11. This is one part of a sample in which the highest values are shown more often than they occur.

This assay has as its system PfAP2-HC AP2 domain (GST-tagged). Briefly: gcPBM binding intensity (ln(normalized median fluorescence intensity)); higher = stronger DNA binding. The method in brief:
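GST-tagged P. falciparum DNA-binding domains, expressed in E. coli (about 25 μg on average), were applied for 1 h to an Agilent 4 × 180k array of primer-extended double-stranded 36-bp intergenic genomic probes plus negative controls. The binding buffer was 1× PBS with 1% milk, 0.2 mg/ml BSA, 0.5% salmon testes DNA and 0.03% Triton X-100. Bound protein was detected with Alexa488 anti-GST antibody and scanned at 488 nm. Binding intensity is the highest Masliner-normalised natural-log median intensity across replicate spots of either probe orientation.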
With TTTTTGTTATATAAAGTGCAGTGACAAGCAGTTTAA, the “gcPBM binding intensity (ln)” value amounted to 9.56.

With “AGGTGATTAATATATACACACATACATATATATATA [CACACA_site8913]”, the “gcPBM binding intensity (ln)” value came to 10.

Consider “TTTCACATATATATGGTGCATATTTTATGTGTAAAT [GTGCAC_site9937]”, for which the “gcPBM binding intensity (ln)” value amounted to 9.7.

For the sequence “AAAATGAACTCACGAGCACACACACCCATATATATA [CACACA_site8247]”, the “gcPBM binding intensity (ln)” value is 10.3.

Consider “TAAAATATAAGACACACACACATATATTTATATATC [CACACA_site6248]”, for which the “gcPBM binding intensity (ln)” value was found to be 10.5.

Consider “TAAATATATATATATAGTACAATATAATTATGATAT [XGTACX_site258]”, for which the “gcPBM binding intensity (ln)” value turned out to be 9.75.

Regarding “TGTTAATTATAAATTTGTACTTATTTTTACAAAATA [XGTACX_site6598]”, the “gcPBM binding intensity (ln)” value came to 9.48.

As for “AATACATACGGACACACACACACATATATATATATA [CACACA_site5884]”, the “gcPBM binding intensity (ln)” value is 11.6.

Turning to “ATGCATATATTTATGTGTACATATATTTGTAGGGGG [XGTACX_site6063]”, the “gcPBM binding intensity (ln)” value is 11.2.

Take “GGATATTCATTAACCACACACACAAAAAAAATAAAA [CACACA_site3800]”: the “gcPBM binding intensity (ln)” value is 11.2.

Consider “AAATATTTATACCACACACACATACCTCTATTTGTA [CACACA_site6957]”, for which the “gcPBM binding intensity (ln)” value worked out at 10.7.

As for “ATATATCTACAAATATGTACACACACACATATATAT [XGTACX_site1075]”, the “gcPBM binding intensity (ln)” value was found to be 11.1.

As for “AACACAGATAAATTAACACACACACCCATATATATA [CACACA_site9310]”, the “gcPBM binding intensity (ln)” value is 11.2.

Regarding “TACATACAGAAACACACACACACATATATATATATA [CACACA_site2919]”, the “gcPBM binding intensity (ln)” value came out at 11.1.

As to “TATATATATAAATACACACACACACCGATATATATA [CACACA_site5408]”, the “gcPBM binding intensity (ln)” value is 10.5.

As to “ATATGTTTTGTTTACGTGCACTGCTTTGTTTATATA [GTGCAC_site9622]”, the “gcPBM binding intensity (ln)” value amounted to 10.5.

Take “ATTAAATGATCAAGGTGTACATTAACAAGAACTATA [XGTACX_site7022]”: the “gcPBM binding intensity (ln)” value turned out to be 9.72.

Take “CATACATACGGACACACACACATATATATATATATA [CACACA_site5598]”: the “gcPBM binding intensity (ln)” value came to 10.4.

On to “AGTAACAAAAGAAAAAAATATGCAAACATATATATA [XGTACX_negctrl_site468]”, for which the “gcPBM binding intensity (ln)” value turned out to be 9.65.

For “TTTCTAAGAAAAAAAAAAAAAAAAAAAAAGATACAA [GTGCAC_negctrl_site525]”, the “gcPBM binding intensity (ln)” value was found to be 9.24.

On to “GCAAAATAAAGAAGCACACAAAAATGAAATATATAT [CACACA_site3651]”, for which the “gcPBM binding intensity (ln)” value is 9.96.

On to “AAAAGAGAAATGGGCACACACACACCCATTATATAT [CACACA_site1530]”, for which the “gcPBM binding intensity (ln)” value is 10.2.

For the sequence “TATATAAATAGACACACACACACATATAAATAAATA [CACACA_site7855]”, the “gcPBM binding intensity (ln)” value is 10.7.

Turning to “ACCGTGGGAGGACACACACACACACCCACATATATA [CACACA_site4339]”, the “gcPBM binding intensity (ln)” value turned out to be 10.8.

With “CATACTCACCAACACACACACACACCCATATAGAAT [CACACA_site592]”, the “gcPBM binding intensity (ln)” value was 11.1.

Take “TTTTCTAAAAAAAGTTGTACATCTTATTTATATTAT [XGTACX_site295]”: the “gcPBM binding intensity (ln)” value turned out to be 9.63.

Regarding “GGTACATACAGACACACACACAAAAAAAAAAAAATA [CACACA_site6844]”, the “gcPBM binding intensity (ln)” value came out at 11.2.

As for “ATAAAGAAAAATAGAAGTACATATATGCATGTTAAT [XGTACX_site4480]”, the “gcPBM binding intensity (ln)” value was 9.86.

In the case of “TATACACATATATAAACACACAAAAAAAAAAAAAAA [CACACA_site7041]”, the “gcPBM binding intensity (ln)” value was 9.57.

As for “CATTTAACATAAATTAAACACACAATATAATACATT [CACACA_site8333]”, the “gcPBM binding intensity (ln)” value worked out at 9.73.

Take “TATATTAATAGACACACACACATATTTATATTTATA [CACACA_site6859]”: the “gcPBM binding intensity (ln)” value worked out at 11.1.

For “AAGCATTTTTTTTAAAGCCTGTTCATCATCCTTACC [CACACA_negctrl_site129]”, the “gcPBM binding intensity (ln)” value was found to be 9.44.

As for “TATATACACGCACATACACACAAATAAAAAAACACC [CACACA_site7578]”, the “gcPBM binding intensity (ln)” value turned out to be 10.2.

Regarding “TATTGTAAGAAAGGCACACAGATAAAATTATTATAT [CACACA_site2921]”, the “gcPBM binding intensity (ln)” value came to 9.87.

Regarding “CGTAGCCGCACTAACACACACAAATATACGCAATCA [CACACA_site2898]”, the “gcPBM binding intensity (ln)” value was found to be 10.1.

For the sequence “AAAAAACAAAAAAAAAAAAAAATAATACAATATAAT [CACACA_negctrl_site1630]”, the “gcPBM binding intensity (ln)” value is 9.56.

Turning to “AAGAAATAAATACATACACACATATATATATATATA [CACACA_site3362]”, the “gcPBM binding intensity (ln)” value was 10.3.

With TATATATAATACAGTATGCACTATTTTTATTAAAAA, the “gcPBM binding intensity (ln)” value was 9.41.

As to “TACGTAAAAATAATACGTACATATATTTATAGAAAA [XGTACX_site4959]”, the “gcPBM binding intensity (ln)” value came out at 9.71.

Consider “ACATCAAGCAGACACACACACACACCCACCCACCGA [CACACA_site371]”, for which the “gcPBM binding intensity (ln)” value worked out at 10.7.

Regarding “AGAAAAAAAAAACACACACACACACCCTCAATATAA [CACACA_site39]”, the “gcPBM binding intensity (ln)” value was found to be 10.5.

Turning to “TATTACATACCTTATTGTACAAATTATATATTAAAG [XGTACX_site7334]”, the “gcPBM binding intensity (ln)” value is 9.54.

“AAAAGGAACAGACACACACACATATATAAATATGTA [CACACA_site7656]”: the “gcPBM binding intensity (ln)” value is 10.5.

As to “TTATGCAATTTGTATTGTACATTCATGATATTAATA [XGTACX_site5070]”, the “gcPBM binding intensity (ln)” value amounted to 9.53.

With “TCTTTATTATTCGCCACACACATATATATATATATA [CACACA_site3077]”, the “gcPBM binding intensity (ln)” value came out at 10.1.

For “GAGAACATTGATACACGTACATAAGTTATAAGTATT [XGTACX_site7665]”, the “gcPBM binding intensity (ln)” value stood at 9.71.

For the sequence “AGAGATATAAGAAAAGCACACACACCCAAAAAAAAA [CACACA_site8917]”, the “gcPBM binding intensity (ln)” value amounted to 10.5.

Take “AAAAAAAAAAGACACACACACATATAAATATAAATA [CACACA_site6899]”: the “gcPBM binding intensity (ln)” value was 11.5.

As to “GTAGACTGAAACCACACACACATATATAAATATATT [CACACA_site6433]”, the “gcPBM binding intensity (ln)” value was 10.4.

On to “GTTACACAAACAAACACACACACACGCACGCACAAA [CACACA_site7191]”, for which the “gcPBM binding intensity (ln)” value is 11.3.

“TATTTGTAAAAATTGTGTACTTAGAAAATTCCAAAA [XGTACX_site6007]”: the “gcPBM binding intensity (ln)” value amounted to 9.22.

For the sequence “AAAAAAAAAAAAAACACACACACACCCAAATACATA [CACACA_site708]”, the “gcPBM binding intensity (ln)” value amounted to 10.5.

For “ATAATATGAAAACACACACACACACTAGAAAAAAAA [CACACA_site5153]”, the “gcPBM binding intensity (ln)” value amounted to 10.9.

Turning to “TATACAGACAGACACACACACATATATAAATATGTA [CACACA_site6912]”, the “gcPBM binding intensity (ln)” value amounted to 10.6.

Consider “TAAAGAGTCATGTGGTGTACCTGCTTCACCACATAT [XGTACX_site1288]”, for which the “gcPBM binding intensity (ln)” value came to 9.4.

“CATACATACAGACACACACACATATAAATACATACA [CACACA_site6533]”: the “gcPBM binding intensity (ln)” value amounted to 10.3.

For “AACATTATAAGACACACACACACATATATATATATA [CACACA_site8259]”, the “gcPBM binding intensity (ln)” value came out at 10.8.

On to “AAAGCACCCATGCACACACACAAAGGAAAAGAAAAA [CACACA_site6249]”, for which the “gcPBM binding intensity (ln)” value turned out to be 10.3.

Turning to “TAAACAGACATATAAACACACATACATACATACATA [CACACA_site7215]”, the “gcPBM binding intensity (ln)” value was 10.2.

As for “AAAAAAAAAACAAATACACACGCACCCAAAAAAAAA [CACACA_site8166]”, the “gcPBM binding intensity (ln)” value came out at 10.2.

Take “AATGATCATATATACACACACACAAAAAAAAAAAAA [CACACA_site4009]”: the “gcPBM binding intensity (ln)” value is 11.2.

For “AAAACATACCTATATACACACATATAAATATAAATA [CACACA_site6956]”, the “gcPBM binding intensity (ln)” value was determined as 10.1.
